We go through 39 compounds from PubChem BioAssay (NCATS).

Structures are written as SMILES. Records with an inconclusive call do not appear. Values without a mark were called inactive. Calls of active or inactive are those of the source. Unless noted, calls follow the shape of the dose curve; as a rule, active = well fitted curve in the direction sought with a large enough effect; inconclusive = small, poorly fitted or top-dose-only effect, or another doubt; inactive = no such curve, though single readings can be large; an effect the other way counts as inactive or inconclusive.
% is scaled to controls: 0 for no effect and ±100 for the full control effect.

Cytochrome P450 2D6 (Homo sapiens), sequence (P10635 whole entry, looked up): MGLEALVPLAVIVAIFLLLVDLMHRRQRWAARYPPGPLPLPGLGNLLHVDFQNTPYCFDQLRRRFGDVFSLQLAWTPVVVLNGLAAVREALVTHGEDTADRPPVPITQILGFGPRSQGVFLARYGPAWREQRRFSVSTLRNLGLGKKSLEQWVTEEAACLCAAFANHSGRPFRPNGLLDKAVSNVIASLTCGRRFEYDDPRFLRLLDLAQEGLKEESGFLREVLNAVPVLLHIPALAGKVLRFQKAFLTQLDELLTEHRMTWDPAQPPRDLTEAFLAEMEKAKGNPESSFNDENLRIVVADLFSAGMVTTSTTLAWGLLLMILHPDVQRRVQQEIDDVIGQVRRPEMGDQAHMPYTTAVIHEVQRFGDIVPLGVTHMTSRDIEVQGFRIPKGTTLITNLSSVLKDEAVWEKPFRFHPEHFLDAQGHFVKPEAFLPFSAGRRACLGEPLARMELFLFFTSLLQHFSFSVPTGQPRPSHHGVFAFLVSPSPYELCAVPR
Calcium and integrin-binding protein 1 (Homo sapiens), sequence (Q99828 whole entry, looked up): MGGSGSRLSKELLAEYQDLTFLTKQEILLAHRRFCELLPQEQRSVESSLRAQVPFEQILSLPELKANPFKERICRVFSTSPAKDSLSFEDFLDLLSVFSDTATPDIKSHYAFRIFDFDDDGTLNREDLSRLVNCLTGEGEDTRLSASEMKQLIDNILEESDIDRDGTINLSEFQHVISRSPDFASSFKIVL

The first assay addresses Calcium and integrin-binding protein 1 (Homo sapiens) (UniProt Q99828). In words: Primary qHTS for Identification of Calcium Integrin Binding Protein 1 (CIB1) Competitor (AID 1508620).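 Also: GST tagged CIB1 binding a fluorescein labelled alphaIIb integrin peptide tracer; top concentration of the series differs between compounds.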 The note with it: CIB1-GST / FITC-alphaIIb peptide fluorescence polarization; series mostly up to 114 µM; activity change, negative = inhibition: at the top concentration. An outline of the steps:
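CIB1-GST (1 uM final) and compound incubated 15 min at room temperature before adding FITC-alphaIIb peptide tracer (100 nM final). Competition for binding read by fluorescence polarization (ex 480, em 540) after another 15 min at room temperature.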
For `CN[C@H](C(=O)N[C@H](C(=O)N(C)[C@H](/C=C(\C)C(=O)O)C(C)C)C(C)(C)C)C(C)(C)c1ccccc1`, the “activity change, negative = inhibition” value is 1.14%.
Turning to `CC1(c2nc3c(C(N)=O)cccc3[nH]2)CCCN1` (stereo not drawn), the “activity change, negative = inhibition” value is -0.91%.
For the compound `COc1cc(Br)c(S(=O)(=O)Nc2ccc(C(F)(F)F)c(O[C@@H]3CCN(C)C3)c2)cc1OC`, the “activity change, negative = inhibition” value is 4.22%.
With `O=C(O)C1CN(Cc2ccc(-c3nc4cc(Cc5ccccc5F)ccc4s3)c(F)c2)C1`, the “activity change, negative = inhibition” value was 2.04% [at 30.2 µM].
Still for that read-out and setting: the figure for `COc1ccc(-c2cnc(-c3cccc4c3-c3ccccc3C4=O)o2)cc1` is 3.94% [at 57.7 µM]; for `NC(=O)Nc1cc(-c2cccc(F)c2)sc1C(=O)NC1CCCNC1` (stereo not drawn) it is 1.47%.
The same measure, in the same setting: the same measure for `O=S(=O)(NCC1CC1)c1ccc(Nc2nccc(N3CCCc4cc(O)ccc43)n2)cc1`: -0.482%.
`Cc1cc(C)c(CNC(=O)c2cc(-c3ccc(CN4CCOCC4)cc3)cc3c2cnn3C2CCCC2)c(=O)[nH]1`: the Potency entry was “inactive”.
Turning to `N#Cc1ccc(C(=O)N2CCC3(CC2)N=C(N)c2c(F)ccc(F)c2N3)cn1`, the “activity change, negative = inhibition” value is -2.06%.
With `Cn1c2ccc(F)cc2c2c(C(=O)N3CCCC3)cn(-c3ccccc3)c(=O)c21`, the “activity change, negative = inhibition” value is -2.92%.
On the same count and under the same terms, the same measure for `CNC(=O)c1ccccc1Nc1nc(Nc2ccc(N3CCNCC3)cc2)ncc1Cl`: -6.03%; for `Cn1c(=O)n(-c2ccc(C(C)(C)C#N)cc2)c2c3cc(C#Cc4cccnc4)ccc3ncc21`: 2.84% [at 57.7 µM]; for `COc1ccc(Oc2cc(C)c(-c3csc(NC(=O)c4ccncc4)n3)c(C)c2)cc1`: -4.91%.
In the case of `Cc1cccc(S(=O)(=O)N2CCC[C@@H]2CCN2CCC(C)CC2)c1`, the “activity change, negative = inhibition” value was 0.972%.
Consider `CC(C)[C@@](C)(O)[C@@H]1CN(c2nc(-c3[nH]nc4ncccc34)c(F)cc2Cl)CCN1`, for which the “activity change, negative = inhibition” value was -5.25%.
As to `O=C(Nc1ccc(S(=O)(=O)Nc2nccs2)cc1)C(c1ccccc1)c1ccccc1`, the “activity change, negative = inhibition” value was -2.51%.
For `Cc1cccc(C)c1OCc1cc(C(=O)N2CCC(c3ccncc3)CC2)no1`, the “activity change, negative = inhibition” value is 0.299%.
On the same count and under the same terms, the figure for `COc1ccc(C(=O)Nc2ncc(-c3ccc(C(=O)O)cc3)s2)cc1` is 3.36%; for `CCN(Cc1cccnc1)C(=O)CN(c1ccc(OC)nc1)S(=O)(=O)c1ccccc1C` it is 1.71%.
Same read-out and setting: the figure for `COc1ccc(F)cc1-c1cc(NC(=O)[C@@H]2CCCNC2)ncc1Cl` is 0.193%.
Consider `COc1cc(Nc2nc3c(s2)CCCC3c2ccc(F)cc2)ccc1-n1cnc(C)c1` (stereo not drawn), for which the “activity change, negative = inhibition” value is -10%.
Turning to `CC[C@@H](N)CNc1ccnc(-c2cc(-c3cnn(C)c3)ccc2O)n1`, the “activity change, negative = inhibition” value is -1.3%.
Still for that read-out and setting: the same measure for `Cc1cc(C(=O)N2CCCCc3ccccc32)ccc1CNC(=O)N1CCC[C@H]1C(=O)N(C)C`: -4.25%; for `COc1ncc2cc(C(=O)Nc3cc(C(=O)NCc4cccc(Cl)c4)ccc3Cl)c(=O)[nH]c2n1`: 2.98%.
Turning to `Cc1ccc(NC(=O)C(=O)NC2CC(C)(C)NC(C)(C)C2)cc1`, the “activity change, negative = inhibition” value was -1.53%.
On to `O=[N+]([O-])c1cccc2[nH]c(CNc3nc(N4CCOCC4)nc4c3ncn4-c3ccsc3)nc12`, for which the “activity change, negative = inhibition” value is -1.01%.
Consider `O=C1N=C(N2CCOCC2)CN1c1ccc(Cl)cc1`, for which the “activity change, negative = inhibition” value was 2.63%.
Turning to `COc1ccc(-c2ccc3c(N4CCOCC4)nc(N4CC(C)OC(C)C4)nc3n2)cc1CO` (stereo not drawn), the “activity change, negative = inhibition” value is 1.33%.
On to `Cc1oc2ccccc2c1CNC(=O)NCc1cccs1`, for which the “activity change, negative = inhibition” value is 5.36%.
As to `CN(C)c1nc(NC2CCC(NCCc3ccc(Br)cc3OC(F)(F)F)CC2)nc2ccccc12` (stereo not drawn), the “activity change, negative = inhibition” value was 23.9%.
As to `Cc1nc(C)c(-c2ccc(C3CCC(CC(=O)O)CC3)cc2)nc1C(N)=O` (stereo not drawn), the “activity change, negative = inhibition” value is -0.975%.
For the compound `CCc1cc(CN2CC(C(=O)O)C2)sc1-c1noc(-c2ccc(Oc3ccccc3)cc2)n1`, the “activity change, negative = inhibition” value was 6.35% [at 57.7 µM].
As to `CC(C)(C#N)c1ccc(N2C(=O)OCc3cnc4ccc(-c5cnc6ccccc6c5)cc4c32)cc1`, the “activity change, negative = inhibition” value was 7.14%.
Consider `COc1cc(NC(=O)Nc2cccc(CNC(=O)O[C@H]3CCOC3)c2)ccc1-c1cnco1`, for which the “activity change, negative = inhibition” value is -5.47%.
`COc1cc2nc(N3CCC(N4CCCCC4)CC3)nc(NC3CCCCCC3)c2cc1OC`: the “activity change, negative = inhibition” value is 6.28%.
Take `CCCn1c(=O)c2[nH]c(-c3ccc(OCC(=O)O)cc3)nc2n(CCC)c1=O`: the “activity change, negative = inhibition” value was -1.74%.
As to `Nc1ccc(-c2cccc3c(=O)cc(N4CCOCC4)oc23)cc1`, the “activity change, negative = inhibition” value was 0.446%.
In the case of `O=C(c1ccccc1)c1ccc2nc(NC(=O)c3csc(C4CCN(c5ncnc6ccsc56)CC4)n3)[nH]c2c1`, the “activity change, negative = inhibition” value was 4.9%.
Still for that read-out and setting: the figure for `Cc1cc(C(=O)Nc2cccc(C(=O)Nc3cccc(C(F)(F)F)c3)c2)on1` is -1.63%.

A further assay deals with Cytochrome P450 2D6 (Homo sapiens) (UniProt P10635). In words: Cytochrome P450 family 2 subfamily D member 6 (CYP2D6) small molecule antagonists: luciferase biochemical (cell-free) qHTS assay (AID 1645840; active = well fitted curve in the direction sought with a large enough effect in the repeat runs; an effect the other way counts as inactive or inconclusive; also: nearly all actives have a fitted effect of over 55% in size; also: potency is read from the fitted curve at half-maximal effect). The note with it: P450-Glo CYP2D6 enzyme, luciferin luminescence, 1 h; series mostly up to 57.4 µM; activity change, negative = inhibition: at the top concentration. Put shortly:
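P450-Glo CYP2D6 system: proluciferin substrate converted by enzyme to luciferin, read by luminescence proportional to activity. Enzyme-substrate mix with compound 10 min at room temperature, then NADPH regeneration 1 h before detection reagent.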
As to `CN[C@H](C(=O)N[C@H](C(=O)N(C)[C@H](/C=C(\C)C(=O)O)C(C)C)C(C)(C)C)C(C)(C)c1ccccc1`, the “activity change, negative = inhibition” value was 11.5%.
Consider `CC1(c2nc3c(C(N)=O)cccc3[nH]2)CCCN1` (stereo not drawn), for which the “activity change, negative = inhibition” value is -1.76%.
Consider `COc1cc(Br)c(S(=O)(=O)Nc2ccc(C(F)(F)F)c(O[C@@H]3CCN(C)C3)c2)cc1OC`, for which the Potency was 23900 nM (active).
Take `O=C(O)C1CN(Cc2ccc(-c3nc4cc(Cc5ccccc5F)ccc4s3)c(F)c2)C1`: the activity change, negative = inhibition was 8.94% [at 11.5 µM].
On to `COc1ccc(-c2cnc(-c3cccc4c3-c3ccccc3C4=O)o2)cc1`, for which the “activity change, negative = inhibition” value is -2.53% [at 23.9 µM].
On to `NC(=O)Nc1cc(-c2cccc(F)c2)sc1C(=O)NC1CCCNC1` (stereo not drawn), for which the Potency result is “inactive”.
For the compound `O=S(=O)(NCC1CC1)c1ccc(Nc2nccc(N3CCCc4cc(O)ccc43)n2)cc1`, the Potency is 8490 nM (active).
For `Cc1cc(C)c(CNC(=O)c2cc(-c3ccc(CN4CCOCC4)cc3)cc3c2cnn3C2CCCC2)c(=O)[nH]1`, the “activity change, negative = inhibition” value was -20.7%.
Consider `N#Cc1ccc(C(=O)N2CCC3(CC2)N=C(N)c2c(F)ccc(F)c2N3)cn1`, for which the Potency is 15100 nM (active).
As for `Cn1c2ccc(F)cc2c2c(C(=O)N3CCCC3)cn(-c3ccccc3)c(=O)c21`, the “activity change, negative = inhibition” value is -8.77%.
The same measure, in the same setting: the figure for `CNC(=O)c1ccccc1Nc1nc(Nc2ccc(N3CCNCC3)cc2)ncc1Cl` is -27.9%.
In the case of `Cn1c(=O)n(-c2ccc(C(C)(C)C#N)cc2)c2c3cc(C#Cc4cccnc4)ccc3ncc21`, the “activity change, negative = inhibition” value was -3.55% [at 23.9 µM].
Turning to `COc1ccc(Oc2cc(C)c(-c3csc(NC(=O)c4ccncc4)n3)c(C)c2)cc1`, the Potency was 3010 nM (active).
On to `Cc1cccc(S(=O)(=O)N2CCC[C@@H]2CCN2CCC(C)CC2)c1`, for which the Potency is 2390 nM (active).
Consider `CC(C)[C@@](C)(O)[C@@H]1CN(c2nc(-c3[nH]nc4ncccc34)c(F)cc2Cl)CCN1`, for which the Potency is 849 nM (active).
The same measure, in the same setting: the same measure for `O=C(Nc1ccc(S(=O)(=O)Nc2nccs2)cc1)C(c1ccccc1)c1ccccc1`: 19000 nM (active); for `Cc1cccc(C)c1OCc1cc(C(=O)N2CCC(c3ccncc3)CC2)no1`: 1200 nM (active).
`COc1ccc(C(=O)Nc2ncc(-c3ccc(C(=O)O)cc3)s2)cc1`: the “activity change, negative = inhibition” value was 8.55%.
Turning to `CCN(Cc1cccnc1)C(=O)CN(c1ccc(OC)nc1)S(=O)(=O)c1ccccc1C`, the “activity change, negative = inhibition” value was 2.16%.
As to `COc1ccc(F)cc1-c1cc(NC(=O)[C@@H]2CCCNC2)ncc1Cl`, the “activity change, negative = inhibition” value was -29.4%.
Turning to `COc1cc(Nc2nc3c(s2)CCCC3c2ccc(F)cc2)ccc1-n1cnc(C)c1` (stereo not drawn), the Potency is 849 nM (active).
The same measure, in the same setting: the same measure for `CC[C@@H](N)CNc1ccnc(-c2cc(-c3cnn(C)c3)ccc2O)n1`: 9520 nM (active).
Turning to `Cc1cc(C(=O)N2CCCCc3ccccc32)ccc1CNC(=O)N1CCC[C@H]1C(=O)N(C)C`, the “activity change, negative = inhibition” value was 2.42%.
With `COc1ncc2cc(C(=O)Nc3cc(C(=O)NCc4cccc(Cl)c4)ccc3Cl)c(=O)[nH]c2n1`, the “activity change, negative = inhibition” value is 9.67%.
Consider `Cc1ccc(NC(=O)C(=O)NC2CC(C)(C)NC(C)(C)C2)cc1`, for which the “activity change, negative = inhibition” value was 12.1%.
For the compound `O=[N+]([O-])c1cccc2[nH]c(CNc3nc(N4CCOCC4)nc4c3ncn4-c3ccsc3)nc12`, the “activity change, negative = inhibition” value is -4.09%.
For `O=C1N=C(N2CCOCC2)CN1c1ccc(Cl)cc1`, the “activity change, negative = inhibition” value is 1.47%.
Still for that read-out and setting: the same measure for `COc1ccc(-c2ccc3c(N4CCOCC4)nc(N4CC(C)OC(C)C4)nc3n2)cc1CO` (stereo not drawn): -2.98%.
Regarding `Cc1oc2ccccc2c1CNC(=O)NCc1cccs1`, the Potency was 1900 nM (active).
In the case of `CN(C)c1nc(NC2CCC(NCCc3ccc(Br)cc3OC(F)(F)F)CC2)nc2ccccc12` (stereo not drawn), the Potency is 2680 nM (active).
Take `Cc1nc(C)c(-c2ccc(C3CCC(CC(=O)O)CC3)cc2)nc1C(N)=O` (stereo not drawn): the “activity change, negative = inhibition” value is 11.9%.
Turning to `CCc1cc(CN2CC(C(=O)O)C2)sc1-c1noc(-c2ccc(Oc3ccccc3)cc2)n1`, the “activity change, negative = inhibition” value was -24.1% [at 23.9 µM].
Turning to `CC(C)(C#N)c1ccc(N2C(=O)OCc3cnc4ccc(-c5cnc6ccccc6c5)cc4c32)cc1`, the “activity change, negative = inhibition” value is -7.06%.
In the case of `COc1cc(NC(=O)Nc2cccc(CNC(=O)O[C@H]3CCOC3)c2)ccc1-c1cnco1`, the Potency is 338 nM (active).
As to `COc1cc2nc(N3CCC(N4CCCCC4)CC3)nc(NC3CCCCCC3)c2cc1OC`, the Potency was 7560 nM (active).
Take `CCCn1c(=O)c2[nH]c(-c3ccc(OCC(=O)O)cc3)nc2n(CCC)c1=O`: the “activity change, negative = inhibition” value is 11.8%.
In the case of `Nc1ccc(-c2cccc3c(=O)cc(N4CCOCC4)oc23)cc1`, the “activity change, negative = inhibition” value is -3.82%.
As to `O=C(c1ccccc1)c1ccc2nc(NC(=O)c3csc(C4CCN(c5ncnc6ccsc56)CC4)n3)[nH]c2c1`, the “activity change, negative = inhibition” value was 1.43%.
On the same count and under the same terms, the figure for `Cc1cc(C(=O)Nc2cccc(C(=O)Nc3cccc(C(F)(F)F)c3)c2)on1` is 11.5%.
